Experimental data as given in PubChem BioAssay (NCATS).
Inconclusive results are not listed. Active and inactive are the calls of the source. Unless noted, calls come from the whole dose curve; as a rule, active = well fitted cell-killing curve with a large enough effect; inconclusive = small, poorly fitted or top-dose-only effect, or effect the other way; inactive = no such curve, though single readings can be large or run the other way.

Key:
[1] = Quantitative High-Throughput drug screen in 47 multiple myeloma cell lines against the NCATS MIPE library collection: KMS28PE_JCRB cell viability assay (AID 1918983); note: potency is the fitted concentration of half-maximal effect; nearly all actives have a fitted effect of over 35% in size
Outline: (§1)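 Plated at 500 cells per well, myeloma lines received MIPE 4.0 compounds by pin tool. Following 48 h culture at 37 °C, CellTiter-Glo luminescence gave viability relative to DMSO and media-only controls.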

[2] = Quantitative High-Throughput drug screen in 47 multiple myeloma cell lines against the NCATS MIPE library collection: L363_DSMZ cell viability assay (AID 1918984); note: potency is the fitted concentration of half-maximal effect; nearly all actives have a fitted effect of over 40% in size
Outline: as §1

[3] = Quantitative High-Throughput drug screen in 47 multiple myeloma cell lines against the NCATS MIPE library collection: KMS34_JCRB cell viability assay (AID 1918985); note: potency is the fitted concentration of half-maximal effect; nearly all actives have a fitted effect of over 40% in size
Outline: as §1

[4] = Quantitative High-Throughput drug screen in 47 multiple myeloma cell lines against the NCATS MIPE library collection: OCIMY7_PLB cell viability assay (AID 1918987); note: potency is the fitted concentration of half-maximal effect; nearly all actives have a fitted effect of over 65% in size
Outline: as §1

[5] = Quantitative High-Throughput drug screen in 47 multiple myeloma cell lines against the NCATS MIPE library collection: OPM1_PLB cell viability assay (AID 1918989); note: potency is the fitted concentration of half-maximal effect; nearly all actives have a fitted effect of over 40% in size
Outline: as §1

[6] = Quantitative High-Throughput drug screen in 47 multiple myeloma cell lines against the NCATS MIPE library collection: SKMM1_PLB cell viability assay (AID 1919863); conditions: SKMM1 myeloma viability, CellTiter-Glo ATP, 48 h; viability: stronger effect = lower value; note: potency is the fitted concentration of half-maximal effect; nearly all actives have a fitted effect of over 35% in size
Outline: as §1

[7] = Quantitative High-Throughput drug screen in 47 multiple myeloma cell lines against the NCATS MIPE library collection: U266_ATCC cell viability assay (AID 1919864); note: potency is the fitted concentration of half-maximal effect; nearly all actives have a fitted effect of over 35% in size
Outline: as §1

[8] = Quantitative High-Throughput drug screen in 47 multiple myeloma cell lines against the NCATS MIPE library collection: XG6_PLB cell viability assay (AID 1919865); note: potency is the fitted concentration of half-maximal effect; nearly all actives have a fitted effect of over 40% in size
Outline: as §1

[9] = Quantitative High-Throughput drug screen in 47 multiple myeloma cell lines against the NCATS MIPE library collection: VP6_DJ cell viability assay (AID 1919867)
Outline: as §1

[10] = Quantitative High-Throughput drug screen in 47 multiple myeloma cell lines against the NCATS MIPE library collection: UTMC2_PLB cell viability assay (AID 1919868); conditions: CellTiter-Glo ATP luminescence, 48 h; viability (% of DMSO control): at 45.8 µM (top of the series) unless noted; note: potency is the fitted concentration of half-maximal effect; nearly all actives have a fitted effect of over 55% in size
Outline: as §1

[11] = Quantitative High-Throughput drug screen in 47 multiple myeloma cell lines against the NCATS MIPE library collection: PE2_PLB cell viability assay (AID 1919869); note: potency is the fitted concentration of half-maximal effect; nearly all actives have a fitted effect of over 35% in size
Outline: as §1

[12] = Quantitative High-Throughput drug screen in 47 multiple myeloma cell lines against the NCATS MIPE library collection: PCM6_Riken cell viability assay (AID 1919870); note: potency is the fitted concentration of half-maximal effect; nearly all actives have a fitted effect of over 30% in size
Outline: as §1

[13] = Quantitative High-Throughput drug screen in 47 multiple myeloma cell lines against the NCATS MIPE library collection: OPM2_DSMZ cell viability assay (AID 1919872); note: potency is the fitted concentration of half-maximal effect; nearly all actives have a fitted effect of over 30% in size
Outline: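 Relative luminescence from CellTiter-Glo served as the viability signal, referenced to DMSO-treated (100%) and cell-free medium (0%) controls. Treatment lasted 48 hours at 37C with 500 cells per well.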

[14] = Quantitative High-Throughput drug screen in 47 multiple myeloma cell lines against the NCATS MIPE library collection: KMS11_JCRBsus cell viability assay (AID 1919873); note: potency is the fitted concentration of half-maximal effect; nearly all actives have a fitted effect of over 50% in size
Outline: as §1

[15] = Quantitative High-Throughput drug screen in 47 multiple myeloma cell lines against the NCATS MIPE library collection: KMS28BM_JCRB cell viability assay (AID 1919874)
Outline: as §1

[16] = qHTS drug screen for cell cycle checkpoint inhibitors in PARPi-resistant BRCA-mutant ovarian cancer cell lines. (AID 1963452; calls by dose curve); conditions: PEO1/OlaR viability, CellTiter-Glo luminescence, 96 h, stronger effect = lower value
Outline: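 PEO1, PEO4 and PEO1/OlaR ovarian cancer cells, 600 per well, exposed 96 h at 37C to a dilution series. Viability read by CellTiter-Glo luminescence, normalized to DMSO and empty wells; activity summarized as Z-AUC.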

[17] = qHTS for identification of novel therapeutic agents for treatment of microphthalmiaassociated transcription factor (MiT) renal cell carcinoma (RCC) (AID 1963991; calls by dose curve; note: potency is the fitted concentration of half-maximal effect); conditions: CellTiter-Glo, 48 h; for Potency: active = Z-AUC below -0.8 in all three lines; for z-score: stronger effect = lower value
Outline: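 Three TFE3-fusion RCC cell lines (UOK109, UOK124, UOK145), 500 cells/well, were exposed to the 1912-compound MIPE 4.0 library for 48 hours at 37 C. Viability was read by CellTiter-Glo luminescence, normalised to DMSO (100%) and empty wells (0%), with 11-concentration curve fits.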

[18] = Quantitative High-Throughput drug screen in 47 multiple myeloma cell lines against the NCATS MIPE library collection: OCIMY5_PLB cell viability assay (AID 1918988); note: potency is the fitted concentration of half-maximal effect; nearly all actives have a fitted effect of over 65% in size
Outline: as §1

[19] = Quantitative High-Throughput drug screen in 47 multiple myeloma cell lines against the NCATS MIPE library collection: XG1_PLB cell viability assay (AID 1919866)
Outline: as §1

[20] = Quantitative High-Throughput drug screen in 47 multiple myeloma cell lines against the NCATS MIPE library collection: RPMI8226_ATCC cell viability assay (AID 1919871); note: potency is the fitted concentration of half-maximal effect; nearly all actives have a fitted effect of over 30% in size
Outline: as §1

[21] = measured here: PEO1 parental Z-AUC
[22] = TFE3-RCC UOK109 viability, measured here: UOK109 Z-AUC
[23] = TFE3-RCC viability, measured here: UOK124 Z-AUC
[24] = TFE3-RCC viability, measured here: UOK145 Z-AUC

CC(C)c1cc(-c2n[nH]c(=O)n2-c2ccc3c(ccn3C)c2)c(O)cc1O
-0.923: z-score [17, 23]
0.105: Z-AUC ([16]; measured here: PEO4 Z-AUC)
active: Potency [1] 13.2 nM | Potency [2] 11.8 nM | Potency [3] 26.4 nM | Potency [4] 11.8 nM | Potency [5] 29.6 nM | Potency [6] 74.3 nM | Potency [7] 37.2 nM | Potency [8] 59 nM | Potency [9] 20.9 nM | Potency [10] 52.6 nM | Potency [11] 37.2 nM | Potency [12] 23.5 nM | Potency [13] 41.8 nM | Potency [14] 16.6 nM | Potency [15] 41.8 nM | Potency ([17]; TFE3-RCC UOK109 viability) 74.3 nM
-1.07: Z-AUC [16, 21]
inactive: Z-AUC [16] -0.89
-1.27: z-score [17, 24]
-1.34: z-score [17, 22]

COc1ccc2c(c1)CC[C@@H](CN(C)CC(=O)O)[C@H]2c1ccccc1
1.17: Z-AUC [16, 21]
inactive: Z-AUC [16] 0.47
active: Potency [1] 4180 nM | Potency [2] 1660 nM | Potency [3] 4690 nM | Potency [18] 1480 nM | Potency [5] 10500 nM | Potency [6] 1050 nM | Potency [7] 16600 nM | Potency [8] 833 nM | Potency [19] 833 nM | Potency [9] 1870 nM | Potency [12] 1660 nM | Potency [20] 2640 nM | Potency [13] 8330 nM | Potency [14] 662 nM | Potency [15] 1050 nM
1.29: Z-AUC ([16]; measured here: PEO4 Z-AUC)

CC=C1NC(=O)[C@H]2CSSCCC=C[C@H](CC(=O)N[C@H](C(C)C)C(=O)N2)OC(=O)[C@H](C(C)C)NC1=O
-4.08: z-score [17, 23]
active: Potency [1] 20.9 nM | Potency [2] 6.6 nM | Potency [3] 26.4 nM | Potency [18] 6.6 nM | Potency [5] 13.2 nM | Potency [6] 41.8 nM | Potency [7] 37.2 nM | Potency [8] 23.5 nM | Potency [9] 1 nM | Potency [10] 33.2 nM | Potency [11] 59 nM | Potency [12] 1 nM | Potency [20] 26.4 nM | Potency [13] 29.6 nM | Potency [14] 18.7 nM | Potency [15] 16.6 nM | Potency ([17]; TFE3-RCC UOK109 viability) 33.2 nM
-2.33: z-score [17, 24]
-2.23: z-score [17, 22]

CN(C)CC=CC(=O)Nc1cc2c(Nc3ccc(F)c(Cl)c3)ncnc2cc1O[C@H]1CCOC1
active: Potency [1] 18700 nM | Potency [2] 1320 nM | Potency [3] 20900 nM | Potency [18] 3320 nM | Potency [5] 3720 nM | Potency [6] 6620 nM | Potency [7] 20900 nM | Potency [8] 2640 nM | Potency [19] 4180 nM | Potency [9] 590 nM | Potency [10] 5260 nM | Potency [11] 2960 nM | Potency [12] 1180 nM | Potency [20] 16600 nM | Potency [14] 6620 nM

Cc1ccc(-c2ncn(-c3ccc(Nc4nccc(-c5cccc(N6CCOCC6)c5)n4)cc3)n2)cn1
-1.3: z-score [17, 22]
active: Potency [1] 148 nM | Potency [2] 74.3 nM | Potency [3] 166 nM | Potency [4] 132 nM | Potency [18] 52.6 nM | Potency [5] 83.3 nM | Potency [7] 132 nM | Potency [8] 132 nM | Potency [9] 29.6 nM | Potency [10] 187 nM | Potency [12] 37.2 nM | Potency [20] 132 nM | Potency [13] 296 nM | Potency [14] 74.3 nM | Potency ([17]; TFE3-RCC UOK109 viability) 264 nM
-1.38: z-score [17, 24]
-2.07: z-score [17, 23]

CN(c1ncccc1CNc1nc(Nc2ccc3c(c2)CC(=O)N3)ncc1C(F)(F)F)S(C)(=O)=O
active: Potency [1] 9350 nM | Potency [2] 2640 nM | Potency [3] 8330 nM | Potency [18] 5260 nM | Potency [5] 4690 nM | Potency [6] 14800 nM | Potency [7] 9350 nM | Potency [8] 3720 nM | Potency [19] 3320 nM | Potency [9] 2640 nM | Potency [10] 2350 nM | Potency [11] 3320 nM | Potency [12] 2350 nM | Potency [20] 8330 nM | Potency [13] 7430 nM | Potency [14] 2640 nM | Potency [15] 6620 nM
-0.665: Z-AUC ([16]; measured here: PEO4 Z-AUC)
inactive: Z-AUC [16] -0.236
-0.701: Z-AUC [16, 21]

Nc1cc(C(F)(F)F)c(-c2cc(N3CCOCC3)nc(N3CCOCC3)n2)cn1
-0.609: Z-AUC ([16]; measured here: PEO4 Z-AUC)
inactive: Z-AUC [16] -2.03
-0.856: z-score [17, 22]
-1.2: Z-AUC [16, 21]
-0.844: z-score [17, 23]
active: Potency [1] 935 nM | Potency [2] 209 nM | Potency [3] 833 nM | Potency [4] 590 nM | Potency [5] 1050 nM | Potency [7] 4690 nM | Potency [8] 662 nM | Potency [19] 469 nM | Potency [9] 743 nM | Potency [10] 264 nM | Potency [11] 935 nM | Potency [12] 1480 nM | Potency [20] 526 nM | Potency [13] 2640 nM | Potency [14] 66.2 nM | Potency [15] 41.8 nM | Potency ([17]; TFE3-RCC UOK109 viability) 662 nM
-1.62: z-score [17, 24]

Fc1cc(-c2cccc3ncc(-c4cnn(C5CCNCC5)c4)nc23)cc(F)c1CN1CCOCC1
active: Potency [1] 23500 nM | Potency [2] 6620 nM | Potency [3] 14800 nM | Potency [4] 6620 nM | Potency [5] 8330 nM | Potency [6] 23500 nM | Potency [7] 20900 nM | Potency [8] 7430 nM | Potency [19] 7430 nM | Potency [9] 9350 nM | Potency [11] 8330 nM | Potency [12] 7430 nM | Potency [20] 20900 nM | Potency [14] 9350 nM | Potency [15] 26400 nM
